Screening data as filed in PubChem.
The sample as a whole holds a higher share of hits than the screen did.
IDE exosite inh – displaces the probe from the exo-site of human IDE; z-score at 20 µM; purified IDE, FL-6b probe fluorescence polarization; active compounds read low; hit rate 6.3% among 17,000;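 active = z-score of -3 or lower, meaning strong loss of probe binding signal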;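 also: His-tagged human IDE residues 42-1019 made in E. coli with 30 nM FL-6b probe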
Active calls of the source: *.

SMILES | IDE exosite inh
CCC(=O)N1CCCCN2[C@@H](CO)[C@H](c3ccc(C#Cc4ccccc4)cc3)[C@@H]2C1 | -9.4*
Cn1cnc(S(=O)(=O)N2CCCCN3[C@H](CO)[C@H](c4ccc(-c5ccccc5)cc4)[C@H]3C2)c1 | -0.561
Cc1ccccc1-c1ccccc1[C@H]1[C@@H](C#N)N(C(=O)c2ccc(F)cc2)[C@H]1CO | 0.0921
O=C(C1CCC1)N1CC(=O)N2[C@H](C1)[C@@H](c1ccc(Br)cc1)[C@@H]2CO | 0.906
CCCNC(=O)N1CC2(C1)[C@H](c1ccccc1)[C@@H](CO)N2CC1CCOCC1 | 1.14
O=C(Nc1ccccc1F)N1CCCCN2[C@H](CO)[C@H](c3ccc(/C=C/c4ccccc4)cc3)[C@@H]2C1 | -3.89*
CCC(=O)N1CC(=O)N2[C@H](C1)[C@@H](c1ccc(-c3ccccc3F)cc1)[C@@H]2CO | -8.05*
CO[C@H]1CN(C)C(=O)c2ccc(NC(=O)c3cc(C)on3)cc2OC[C@H](C)NC[C@@H]1C | 1.87
CN(C)C(=O)c1cccc(-c2ccc([C@@H]3[C@@H](CO)N4C(=O)CN(C(=O)C5CC5)C[C@H]34)cc2)c1 | 2.22
Cc1ccccc1-c1ccc(C2[C@H]3CNC[C@@H]2N3C(=O)Nc2ccc(C(F)(F)F)cc2)cc1 (stereo not given in full) | -1.79
COc1ccc2c3c([nH]c2c1)[C@H](CO)N(S(=O)(=O)c1cn(C)cn1)CC31CCN(Cc2ccccc2Cl)CC1 | -0.117
OC[C@H]1[C@H](c2ccc(-c3ccccc3F)cc2)[C@@H]2CN(Cc3cncnc3)CCCCN12 | 2.23
O=C(C[C@@H]1C=C[C@@H](NC(=O)Nc2ccc3c(c2)OCO3)[C@H](CO)O1)NCCCN1CCOCC1 | 1.63
CCC(=O)N1CCCCN2[C@H](CO)[C@H](c3ccc(-c4ccc(F)cc4)cc3)[C@@H]2C1 | 1.69
N#Cc1ccc(-c2ccc(C3[C@@H]4CN(C(=O)c5ccccn5)C[C@H]3N4)cc2)cc1 (stereo not given in full) | 2.77
Cn1cnc(S(=O)(=O)N2CCCCN3[C@@H](CO)[C@H](c4ccc(-c5cccc(F)c5)cc4)[C@@H]3C2)c1 | 2.07
O=C(CN1CCOCC1)N1CC(=O)N2[C@@H](CO)[C@H](c3ccc(/C=C/c4ccccc4)cc3)[C@@H]2C1 | -8.18*
Cc1ccc(OC(=O)N(C)C[C@H]2OCc3ccccc3-c3ccccc3C(=O)N([C@@H](C)CO)C[C@H]2C)cc1 | 0.727
O=C(C[C@H]1CC[C@H]2[C@@H](COC[C@H](O)CN2CCc2ccccc2)O1)NCCCN1CCOCC1 | 0.207
C/C=C/c1ccc(C2[C@H]3CNC[C@@H]2N3S(C)(=O)=O)cc1 (stereo not given in full) | -0.183
Cn1cnc(S(=O)(=O)N2[C@@H]3CNC[C@H]2C3c2ccc(/C=C/c3ccccc3)cc2)c1 (stereo not given in full) | -1.52
O=C(Cc1cccnc1)N1CC(=O)N2[C@@H](CO)[C@H](c3ccc(C4=CCCC4)cc3)[C@@H]2C1 | 0.999
Cc1ccc(S(=O)(=O)NCC[C@H]2CC[C@@H](NC(=O)c3cccnc3)[C@H](CO)O2)cc1 | 2.66
O=C(Nc1ccccc1F)N1[C@@H]2CNC[C@H]1C2c1ccc(-c2ccccc2)cc1 (stereo not given in full) | 2.99
COc1ccc2c3c([nH]c2c1)[C@H](CO)N(Cc1ccc2c(c1)OCO2)CC31CCN(C(=O)Nc2c(C)noc2C)CC1 | -0.217
SMILES | IDE exosite inh
Cc1ccccc1S(=O)(=O)N1CCCCN2[C@H](C1)[C@H](c1ccc(-c3cncnc3)cc1)[C@@H]2CO | 0.565
CN(C)C(=O)c1cccc(-c2ccc3c(c2)[C@H]2[C@H](CCN2Cc2nccs2)[C@H](CO)N3)c1 | -0.128
COCC(=O)N1CCC2(CC1)CN[C@H](CO)c1c2c2ccc(OC)cc2n1C | 0.383
OC[C@H]1[C@H](c2ccc(C#CC3(O)CCCC3)cc2)[C@H]2CN(Cc3cncnc3)CCCCN21 | 0.535
CCC(=O)N1CC(=O)N2[C@H](CO)[C@@H](c3ccc(C#CCc4ccccc4)cc3)[C@@H]2C1 | -0.778
Cc1cccc(-c2ccc([C@@H]3[C@@H](CO)N4CCCCN(S(=O)(=O)c5cn(C)cn5)C[C@@H]34)cc2)c1 | -17.5*
O=C1CN(Cc2ccc(F)cc2)C[C@@H]2[C@H](c3ccc(-c4ccccc4)cc3)[C@@H](CO)N12 | 0.327
Cc1cccc(-c2ccc(C3[C@@H]4CN(C(=O)C5CCOCC5)C[C@H]3N4)cc2)c1 (stereo not given in full) | -5.14*
O=C(C1CCOCC1)N1CC(=O)N2[C@H](CO)[C@@H](c3ccc(Br)cc3)[C@@H]2C1 | -2.59
O=S(=O)(c1ccccc1F)N1CCCCN2[C@H](C1)[C@H](c1ccc(-c3cccnc3)cc1)[C@@H]2CO | -0.54
OC[C@H]1[C@H](c2ccc(C#CC3(O)CCCC3)cc2)[C@@H]2CN(Cc3cccnc3)CCCCN12 | -0.383
N#C[C@H]1[C@@H](c2ccc(-c3ccccc3F)cc2)[C@H](CO)N1C(=O)Cc1ccccc1 | 0.562
CCC(=O)N1CC2(C1)CN(Cc1cccc(Cl)c1)[C@H](CO)c1[nH]c3cc(OC)ccc3c12 | -2.34
N#C[C@H]1[C@H](c2ccc(C#CC3CCCC3)cc2)[C@@H](CO)N1C(=O)Cc1ccccn1 | -0.699
CN(C)CC(=O)N1C[C@@H]2N[C@H](C1)C2c1ccc(C2=CCCCC2)cc1 (stereo not given in full) | 0.699
CCCNC(=O)N[C@H]1C=C[C@H](CC(=O)N2CCN(C)CC2)O[C@@H]1CO | 0.25
CCC(=O)N1CC(=O)N2[C@H](CO)[C@H](c3ccc(-c4ccccc4F)cc3)[C@@H]2C1 | -2.07
C/C=C/c1ccc([C@@H]2[C@@H](CO)N3C(=O)CN(C(=O)c4cccc(F)c4)C[C@@H]23)cc1 | 0.963
COc1ccc(NC(=O)N2CCC3(CC2)CN(C(=O)CN2CCOCC2)[C@@H](CO)c2[nH]c4cc(OC)ccc4c23)cc1 | -1.09
CCC(=O)N1[C@H](CO)[C@@H](c2ccccc2)C12CN(C(=O)c1ccncc1)C2 | 1.2
O=C(C1CCOCC1)N1CC(=O)N2[C@H](CO)[C@@H](c3ccc(/C=C/c4ccccc4)cc3)[C@@H]2C1 | -5.5*
COc1ccccc1C#Cc1ccc([C@H]2[C@@H](C#N)N(C(=O)C3CC3)[C@H]2CO)cc1 | -8.96*
COc1ccc(-c2ccc([C@H]3[C@@H](CO)N4CCCCN(C(=O)NC(C)C)C[C@H]34)cc2)cc1 | -1.71
C[C@@H]1CN([C@H](C)CO)S(=O)(=O)c2ccc(C#CC3(O)CCCC3)cc2O[C@@H]1CN(C)C(=O)Nc1cccc(F)c1 | -0.723
Cn1cnc(S(=O)(=O)N2CCCCN3[C@H](CO)[C@H](c4ccc(-c5ccc(F)cc5)cc4)[C@@H]3C2)c1 | 3.94
SMILES | IDE exosite inh
COc1ccc2c3c(n(C)c2c1)[C@@H](CO)N(Cc1ccc(Cl)cc1)CC31CCN(CC2CC2)CC1 | 0.245
O=C(NC1CCCCC1)N1CC(=O)N2[C@@H](CO)[C@@H](c3ccc(-c4ccccc4)cc3)[C@@H]2C1 | -3.66*
COc1ccc(C#Cc2ccc([C@H]3[C@H](CO)N4C(=O)CN(C(=O)c5ccc(F)cc5)C[C@@H]34)cc2)cc1 | 0.553
COc1cccc(-c2ccc([C@H]3[C@@H](CO)N4C(=O)CN(C(=O)C5CCOCC5)C[C@H]34)cc2)c1 | -8.69*
COc1cc(CN2CC3(CCN(C(=O)Nc4c(C)noc4C)CC3)c3c(n(C)c4cc(OC)ccc34)[C@H]2CO)cc(OC)c1 | -3.41*
N#C[C@H]1N[C@H](CO)[C@@H]1c1ccc(-c2cccc(F)c2)cc1 | -0.589
O=C(Nc1ccc2c(c1)OCO2)N1C[C@@H]2N[C@H](C1)C2c1ccc(-c2ccccc2)cc1 (stereo not given in full) | -0.176
CCS(=O)(=O)Nc1ccc2c(c1)C(=O)N(C)[C@@H]1CC[C@H](CC(=O)NCc3ccc(OC)cc3)O[C@H]1CO2 | 0.0604
